Source: the supplement of paper PMC11732987, “Enantioselective OTUD7B fragment discovery through chemoproteomics screening and high-throughput optimisation” (Communications Chemistry, 2025)

What was measured:
Assay in all cases: log2 ratio of Biotin-Ahx-Ub-VS probe labelling (fragment/DMSO); higher = less target engagement (more negative = stronger competition), active = hit call of the paper (q ≤ 0.05, log2 ratio ≤ -1)
Conditions in all cases: compound concentration: 200 uM; treatment time: 3 h
USP34 = USP34 (UniProt Q70CQ2)
USP34, sequence (Q70CQ2 whole entry, the tested form may be a part): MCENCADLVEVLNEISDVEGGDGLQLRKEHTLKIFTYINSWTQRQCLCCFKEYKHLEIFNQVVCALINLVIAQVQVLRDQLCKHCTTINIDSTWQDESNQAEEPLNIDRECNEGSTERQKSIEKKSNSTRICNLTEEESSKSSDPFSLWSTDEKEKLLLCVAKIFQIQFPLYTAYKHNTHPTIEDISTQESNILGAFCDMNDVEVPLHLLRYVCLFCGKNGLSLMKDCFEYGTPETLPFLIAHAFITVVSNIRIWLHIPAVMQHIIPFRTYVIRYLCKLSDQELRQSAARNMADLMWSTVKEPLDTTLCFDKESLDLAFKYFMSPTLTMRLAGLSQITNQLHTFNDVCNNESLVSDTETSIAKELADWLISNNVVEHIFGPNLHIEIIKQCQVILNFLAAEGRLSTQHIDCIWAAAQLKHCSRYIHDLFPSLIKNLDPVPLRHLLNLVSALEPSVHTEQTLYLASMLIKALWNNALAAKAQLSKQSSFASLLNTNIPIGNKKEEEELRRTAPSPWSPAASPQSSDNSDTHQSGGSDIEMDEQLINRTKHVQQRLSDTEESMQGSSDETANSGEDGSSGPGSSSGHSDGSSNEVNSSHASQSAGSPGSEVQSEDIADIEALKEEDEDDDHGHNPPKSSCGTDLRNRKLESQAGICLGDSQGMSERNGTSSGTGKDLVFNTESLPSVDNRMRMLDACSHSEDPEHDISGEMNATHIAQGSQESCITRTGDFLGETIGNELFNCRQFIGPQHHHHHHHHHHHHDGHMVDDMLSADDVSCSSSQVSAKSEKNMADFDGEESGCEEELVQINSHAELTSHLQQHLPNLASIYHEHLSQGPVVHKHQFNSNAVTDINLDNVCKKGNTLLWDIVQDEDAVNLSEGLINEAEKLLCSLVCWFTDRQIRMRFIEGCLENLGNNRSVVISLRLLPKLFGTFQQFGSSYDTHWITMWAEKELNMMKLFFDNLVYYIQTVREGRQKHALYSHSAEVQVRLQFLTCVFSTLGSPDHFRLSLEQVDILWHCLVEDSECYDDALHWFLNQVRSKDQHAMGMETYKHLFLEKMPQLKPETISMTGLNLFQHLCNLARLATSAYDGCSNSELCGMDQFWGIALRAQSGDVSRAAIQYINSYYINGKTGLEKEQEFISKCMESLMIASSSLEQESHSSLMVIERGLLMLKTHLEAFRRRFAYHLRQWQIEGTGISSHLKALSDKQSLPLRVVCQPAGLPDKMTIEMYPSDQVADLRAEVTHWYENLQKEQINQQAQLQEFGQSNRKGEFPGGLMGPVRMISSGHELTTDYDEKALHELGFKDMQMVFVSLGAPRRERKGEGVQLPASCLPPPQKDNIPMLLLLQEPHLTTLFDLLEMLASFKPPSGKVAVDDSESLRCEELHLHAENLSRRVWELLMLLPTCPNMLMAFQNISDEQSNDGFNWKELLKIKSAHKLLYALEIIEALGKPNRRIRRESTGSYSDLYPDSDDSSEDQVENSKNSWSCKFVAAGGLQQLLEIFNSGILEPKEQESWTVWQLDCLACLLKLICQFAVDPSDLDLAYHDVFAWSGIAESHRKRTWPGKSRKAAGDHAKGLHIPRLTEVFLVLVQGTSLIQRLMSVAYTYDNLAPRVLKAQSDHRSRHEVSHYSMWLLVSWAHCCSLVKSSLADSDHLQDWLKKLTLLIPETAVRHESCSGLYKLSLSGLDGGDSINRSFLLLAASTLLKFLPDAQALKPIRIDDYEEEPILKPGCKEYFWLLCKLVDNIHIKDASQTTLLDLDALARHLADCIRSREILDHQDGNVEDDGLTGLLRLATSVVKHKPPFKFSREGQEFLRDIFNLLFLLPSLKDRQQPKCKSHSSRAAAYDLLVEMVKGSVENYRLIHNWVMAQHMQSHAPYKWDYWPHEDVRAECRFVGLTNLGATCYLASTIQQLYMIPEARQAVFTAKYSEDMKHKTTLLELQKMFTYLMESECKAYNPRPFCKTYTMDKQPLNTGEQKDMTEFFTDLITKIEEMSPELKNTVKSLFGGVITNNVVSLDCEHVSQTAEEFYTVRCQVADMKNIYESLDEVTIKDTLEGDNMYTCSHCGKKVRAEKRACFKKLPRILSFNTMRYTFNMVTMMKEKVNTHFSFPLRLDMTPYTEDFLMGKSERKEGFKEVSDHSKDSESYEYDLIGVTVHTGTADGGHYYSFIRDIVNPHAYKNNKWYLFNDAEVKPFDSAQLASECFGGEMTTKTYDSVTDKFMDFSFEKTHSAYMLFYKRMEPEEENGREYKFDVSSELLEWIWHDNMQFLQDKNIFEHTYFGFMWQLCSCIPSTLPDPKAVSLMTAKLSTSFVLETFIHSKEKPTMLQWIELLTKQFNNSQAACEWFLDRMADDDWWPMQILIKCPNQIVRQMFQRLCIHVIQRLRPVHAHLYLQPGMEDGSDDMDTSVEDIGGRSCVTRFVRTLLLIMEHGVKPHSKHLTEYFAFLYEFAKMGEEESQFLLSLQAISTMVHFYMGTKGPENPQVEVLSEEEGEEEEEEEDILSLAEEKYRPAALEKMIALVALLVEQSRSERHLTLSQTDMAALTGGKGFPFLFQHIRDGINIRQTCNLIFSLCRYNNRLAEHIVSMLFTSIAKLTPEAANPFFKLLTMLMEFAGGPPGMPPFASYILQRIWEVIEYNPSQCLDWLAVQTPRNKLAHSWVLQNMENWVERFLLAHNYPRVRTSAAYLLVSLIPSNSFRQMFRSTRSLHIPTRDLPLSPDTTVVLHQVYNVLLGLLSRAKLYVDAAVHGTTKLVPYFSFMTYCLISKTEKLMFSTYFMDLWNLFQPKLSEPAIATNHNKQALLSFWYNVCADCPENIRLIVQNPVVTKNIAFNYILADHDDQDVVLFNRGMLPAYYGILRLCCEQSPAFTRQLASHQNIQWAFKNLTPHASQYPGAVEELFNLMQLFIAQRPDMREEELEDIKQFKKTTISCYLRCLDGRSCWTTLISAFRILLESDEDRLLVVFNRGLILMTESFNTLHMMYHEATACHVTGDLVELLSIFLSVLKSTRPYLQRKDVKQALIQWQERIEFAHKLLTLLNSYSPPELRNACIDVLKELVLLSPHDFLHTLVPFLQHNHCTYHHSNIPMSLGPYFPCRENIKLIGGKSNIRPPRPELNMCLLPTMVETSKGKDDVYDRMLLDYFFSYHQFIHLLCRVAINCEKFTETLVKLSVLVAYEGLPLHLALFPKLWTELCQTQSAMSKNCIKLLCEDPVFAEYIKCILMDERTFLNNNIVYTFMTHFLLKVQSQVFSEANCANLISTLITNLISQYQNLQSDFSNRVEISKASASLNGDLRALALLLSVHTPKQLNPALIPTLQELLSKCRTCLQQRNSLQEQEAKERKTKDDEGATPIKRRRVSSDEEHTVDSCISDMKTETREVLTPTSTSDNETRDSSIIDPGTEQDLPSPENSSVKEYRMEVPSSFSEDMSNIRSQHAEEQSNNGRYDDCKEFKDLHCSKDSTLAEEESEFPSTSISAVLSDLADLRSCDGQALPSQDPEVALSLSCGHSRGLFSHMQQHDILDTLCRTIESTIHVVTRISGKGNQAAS
Procedure, shortened: (§1)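 HEK293T lysate in Tris/CHAPS/IGEPAL buffer with protease inhibitors (495 µg per sample) was given fragment at 200 µM or vehicle for 3 h, in triplicate. It then received Biotin-Ahx-Ub-VS at 0.5 µM final for 1 h. Labelled DUBs were NeutrAvidin-enriched, digested with LysC and trypsin, and run by diaPASEF LC-MS/MS. Values are average log2 fragment/vehicle ratios by unpaired t-test on global-median-normalised Spectronaut quantities of proteins with ≥2 unique peptides.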

USP36 = molecular target: T1, USP36 (UniProt Q9P275)
T1 sequence (whole entry): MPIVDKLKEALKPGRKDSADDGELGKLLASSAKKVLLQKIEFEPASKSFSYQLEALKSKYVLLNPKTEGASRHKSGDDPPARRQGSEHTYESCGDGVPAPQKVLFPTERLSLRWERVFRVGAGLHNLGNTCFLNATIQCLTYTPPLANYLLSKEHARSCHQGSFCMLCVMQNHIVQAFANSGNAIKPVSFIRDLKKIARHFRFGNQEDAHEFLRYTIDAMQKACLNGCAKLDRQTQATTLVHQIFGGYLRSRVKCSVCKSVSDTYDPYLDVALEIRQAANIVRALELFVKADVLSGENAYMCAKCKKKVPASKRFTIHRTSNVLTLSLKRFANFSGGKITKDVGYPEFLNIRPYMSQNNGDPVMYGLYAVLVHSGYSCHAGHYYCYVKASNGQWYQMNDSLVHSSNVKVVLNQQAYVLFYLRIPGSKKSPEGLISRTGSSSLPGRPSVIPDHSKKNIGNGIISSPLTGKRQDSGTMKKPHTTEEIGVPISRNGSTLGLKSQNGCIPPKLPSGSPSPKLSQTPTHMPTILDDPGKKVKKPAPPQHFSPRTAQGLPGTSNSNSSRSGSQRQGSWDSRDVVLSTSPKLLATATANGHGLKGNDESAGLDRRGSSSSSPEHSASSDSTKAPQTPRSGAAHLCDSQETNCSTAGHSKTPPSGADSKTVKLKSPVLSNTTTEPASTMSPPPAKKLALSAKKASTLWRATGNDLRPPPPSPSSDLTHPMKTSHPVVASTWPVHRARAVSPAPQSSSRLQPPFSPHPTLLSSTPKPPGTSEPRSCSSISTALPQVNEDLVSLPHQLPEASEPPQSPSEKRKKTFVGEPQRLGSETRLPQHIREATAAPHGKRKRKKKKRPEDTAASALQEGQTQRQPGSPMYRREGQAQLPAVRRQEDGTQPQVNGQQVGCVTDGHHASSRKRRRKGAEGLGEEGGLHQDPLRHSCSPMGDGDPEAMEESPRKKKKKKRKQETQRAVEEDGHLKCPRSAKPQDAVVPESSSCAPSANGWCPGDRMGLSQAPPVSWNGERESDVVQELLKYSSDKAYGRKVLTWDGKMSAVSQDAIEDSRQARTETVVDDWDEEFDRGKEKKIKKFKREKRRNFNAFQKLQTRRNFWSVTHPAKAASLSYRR
Procedure, shortened: as §1

USP38 = molecular target: T2, USP38 (UniProt Q8NB14)
T2 sequence (whole entry): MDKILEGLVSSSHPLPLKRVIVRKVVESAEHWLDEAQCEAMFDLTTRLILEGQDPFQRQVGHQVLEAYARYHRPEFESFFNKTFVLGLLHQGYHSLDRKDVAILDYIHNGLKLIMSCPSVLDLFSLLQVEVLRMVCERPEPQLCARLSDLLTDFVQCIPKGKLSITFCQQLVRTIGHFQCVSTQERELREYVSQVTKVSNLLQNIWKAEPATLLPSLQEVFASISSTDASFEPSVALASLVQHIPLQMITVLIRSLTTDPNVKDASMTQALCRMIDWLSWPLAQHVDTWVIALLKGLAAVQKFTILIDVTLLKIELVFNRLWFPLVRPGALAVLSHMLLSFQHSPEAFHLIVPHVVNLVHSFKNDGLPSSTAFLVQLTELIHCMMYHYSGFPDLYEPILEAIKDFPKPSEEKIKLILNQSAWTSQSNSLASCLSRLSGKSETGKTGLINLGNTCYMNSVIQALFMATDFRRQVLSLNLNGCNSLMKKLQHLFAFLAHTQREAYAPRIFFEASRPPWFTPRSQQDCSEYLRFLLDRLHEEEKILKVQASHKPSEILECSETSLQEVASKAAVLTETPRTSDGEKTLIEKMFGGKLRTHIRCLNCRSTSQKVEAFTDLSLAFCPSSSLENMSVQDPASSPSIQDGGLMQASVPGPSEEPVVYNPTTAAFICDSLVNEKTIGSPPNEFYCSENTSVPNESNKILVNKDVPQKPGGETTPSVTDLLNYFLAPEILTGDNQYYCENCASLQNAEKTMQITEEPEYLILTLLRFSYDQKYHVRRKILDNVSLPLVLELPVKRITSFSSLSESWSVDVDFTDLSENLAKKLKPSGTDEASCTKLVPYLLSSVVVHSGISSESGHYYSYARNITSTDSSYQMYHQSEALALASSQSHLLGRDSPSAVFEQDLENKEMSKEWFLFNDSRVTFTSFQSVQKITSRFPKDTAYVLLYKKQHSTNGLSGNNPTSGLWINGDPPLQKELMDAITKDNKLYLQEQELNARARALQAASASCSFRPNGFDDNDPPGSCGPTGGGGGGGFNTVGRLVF
Procedure, shortened: as §1

USP39 = molecular target: T3, USP39 (UniProt Q53GS9)
T3 sequence (whole entry): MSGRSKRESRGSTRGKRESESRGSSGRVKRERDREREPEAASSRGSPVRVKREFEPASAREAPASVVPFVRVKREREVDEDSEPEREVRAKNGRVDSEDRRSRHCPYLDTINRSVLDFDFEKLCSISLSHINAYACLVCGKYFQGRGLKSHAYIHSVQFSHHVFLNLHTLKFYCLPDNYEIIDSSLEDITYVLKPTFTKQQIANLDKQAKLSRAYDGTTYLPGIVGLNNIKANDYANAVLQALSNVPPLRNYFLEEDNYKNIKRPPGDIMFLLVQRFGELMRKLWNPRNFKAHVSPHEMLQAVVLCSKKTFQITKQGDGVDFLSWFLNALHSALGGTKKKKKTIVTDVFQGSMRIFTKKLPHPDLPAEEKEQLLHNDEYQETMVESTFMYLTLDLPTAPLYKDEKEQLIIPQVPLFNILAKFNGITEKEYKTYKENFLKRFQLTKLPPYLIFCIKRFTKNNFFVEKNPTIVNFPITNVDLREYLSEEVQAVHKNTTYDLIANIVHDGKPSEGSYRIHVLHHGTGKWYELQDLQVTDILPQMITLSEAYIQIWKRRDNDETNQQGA
Procedure, shortened: as §1

USP4 = molecular target: T4, USP4 (UniProt Q13107)
T4 sequence (whole entry): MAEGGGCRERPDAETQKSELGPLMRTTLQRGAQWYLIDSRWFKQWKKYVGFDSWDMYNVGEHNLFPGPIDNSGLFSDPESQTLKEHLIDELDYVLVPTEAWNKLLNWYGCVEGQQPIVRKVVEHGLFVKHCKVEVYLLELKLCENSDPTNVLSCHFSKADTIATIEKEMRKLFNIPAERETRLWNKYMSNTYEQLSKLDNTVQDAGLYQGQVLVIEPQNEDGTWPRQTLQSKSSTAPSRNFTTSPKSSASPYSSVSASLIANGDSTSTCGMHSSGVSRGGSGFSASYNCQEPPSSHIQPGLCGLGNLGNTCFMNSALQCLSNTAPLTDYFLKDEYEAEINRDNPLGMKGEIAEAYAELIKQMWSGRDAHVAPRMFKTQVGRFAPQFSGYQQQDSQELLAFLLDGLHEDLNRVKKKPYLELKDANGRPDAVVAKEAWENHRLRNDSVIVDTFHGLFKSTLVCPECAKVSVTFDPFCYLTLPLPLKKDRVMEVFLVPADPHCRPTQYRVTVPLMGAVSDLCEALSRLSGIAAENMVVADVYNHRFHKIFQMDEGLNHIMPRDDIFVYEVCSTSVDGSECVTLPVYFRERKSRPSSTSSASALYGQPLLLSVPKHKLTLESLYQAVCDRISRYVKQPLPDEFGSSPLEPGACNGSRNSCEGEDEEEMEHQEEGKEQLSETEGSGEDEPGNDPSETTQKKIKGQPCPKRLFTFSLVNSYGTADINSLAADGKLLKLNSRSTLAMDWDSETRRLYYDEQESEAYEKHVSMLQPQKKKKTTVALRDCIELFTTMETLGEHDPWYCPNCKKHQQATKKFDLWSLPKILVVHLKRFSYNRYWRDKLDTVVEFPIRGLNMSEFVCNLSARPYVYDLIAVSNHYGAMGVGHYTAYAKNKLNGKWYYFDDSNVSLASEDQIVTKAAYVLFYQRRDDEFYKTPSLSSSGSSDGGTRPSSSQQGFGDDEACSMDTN
Procedure, shortened: as §1

Measured: log2 ratio of Biotin-Ahx-Ub-VS probe labelling

CN(CCC(O)c1ccc(Br)cc1)C(=O)CCl (stereo not given)
inactive: USP34 -0.261 | USP36 -0.0809 | USP38 -0.17 | USP39 -0.00535 | USP4 -0.206
